Experimental data as given in PubChem BioAssay AID602144 (Vanderbilt Specialized Chemistry Center, 2011).
Values joined by “and” are separate entries in the source; they are usually repeats but may differ in a detail not shown here. Equal entries are not always repeated. A number with no mark means an inactive call. Active and inactive are the calls of the source. No stated cut-off is given here; in the data, active means remaining activity below about 50%; inactive means the rest.

biological target: Phospholipase D1 (Homo sapiens) (UniProt Q13393); test: cellular phospholipase D1 activity inhibition – Calu-1 cells, single concentration (AID 602144); conditions: cellular PLD1 activity, stronger effect = lower value;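 further: tested at 200 nM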
Sequence (Q13393 whole entry, looked up): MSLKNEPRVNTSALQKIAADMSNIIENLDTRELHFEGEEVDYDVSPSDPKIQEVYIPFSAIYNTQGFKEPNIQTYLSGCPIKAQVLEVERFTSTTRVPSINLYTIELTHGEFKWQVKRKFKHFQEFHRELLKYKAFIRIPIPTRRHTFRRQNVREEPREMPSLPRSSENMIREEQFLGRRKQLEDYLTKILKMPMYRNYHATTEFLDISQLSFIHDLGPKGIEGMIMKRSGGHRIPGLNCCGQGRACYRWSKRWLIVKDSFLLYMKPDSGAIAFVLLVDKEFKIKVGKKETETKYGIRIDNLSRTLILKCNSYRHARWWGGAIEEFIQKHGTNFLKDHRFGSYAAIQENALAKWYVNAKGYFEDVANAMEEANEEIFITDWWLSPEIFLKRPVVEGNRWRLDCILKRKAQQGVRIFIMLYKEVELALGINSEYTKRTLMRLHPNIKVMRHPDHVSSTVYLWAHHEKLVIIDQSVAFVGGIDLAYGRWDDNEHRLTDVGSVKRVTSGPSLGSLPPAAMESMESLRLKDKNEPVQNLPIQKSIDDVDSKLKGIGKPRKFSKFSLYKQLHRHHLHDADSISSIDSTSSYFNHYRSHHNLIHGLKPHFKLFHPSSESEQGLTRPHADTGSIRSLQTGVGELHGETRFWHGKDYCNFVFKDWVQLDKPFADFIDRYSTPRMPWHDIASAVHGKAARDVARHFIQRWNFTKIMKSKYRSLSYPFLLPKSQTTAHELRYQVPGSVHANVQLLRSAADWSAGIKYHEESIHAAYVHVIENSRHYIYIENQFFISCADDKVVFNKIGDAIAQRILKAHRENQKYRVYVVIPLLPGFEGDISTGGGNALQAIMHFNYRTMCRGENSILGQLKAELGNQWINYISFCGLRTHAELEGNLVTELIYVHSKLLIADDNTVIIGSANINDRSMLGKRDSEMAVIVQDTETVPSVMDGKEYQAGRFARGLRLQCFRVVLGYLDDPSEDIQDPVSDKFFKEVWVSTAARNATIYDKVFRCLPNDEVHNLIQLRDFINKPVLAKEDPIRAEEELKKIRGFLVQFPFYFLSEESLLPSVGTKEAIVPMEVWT
Sequence (Q13393 whole entry, looked up): as above

Row | Compound | remaining activity
1 | O=C(NCCN1CCC2(CC1)C(=O)NCN2c1ccc(F)c(F)c1)c1cnc2ccccc2c1 | 91.3%
2 | COc1cccc(C(=O)NCCN2CCC3(CC2)C(=O)NCN3c2ccccc2)n1 | 137%
3 | C[C@@H](CN1CCC2(CC1)C(=O)NCN2c1ccc(F)c(F)c1)NC(=O)c1cc2ccccc2[nH]1 | 0% (active)
4 | O=C(c1ccc2ccccc2c1)N1CCCC1CN1CCC(n2c(=O)[nH]c3ccccc32)CC1 (stereo not given) | 101% and 112%
5 | O=C(NCCN1CCC2(CC1)C(=O)NCN2c1ccc(Cl)cc1)c1ccc(F)cc1 | 123%
6 | O=C(NCCN1CCC2(CC1)C(=O)NCN2c1ccc(Br)cc1)c1ccc(F)cc1 | 78.5%
7 | O=C(c1cnc2ccccc2c1)N1CC(N2CCC(n3c(=O)[nH]c4cc(Br)ccc43)CC2)C1 | 81.6%
8 | O=C(NCCCN1CCC2(CC1)C(=O)NCN2c1ccccc1)c1cnc2ccccc2c1 | 99%
9 | O=C(NCCN1CCC2(CC1)C(=O)Oc1ccccc12)c1cnc2ccccc2c1 | 105%
10 | NC1(CN2CCC3(CC2)C(=O)NCN3c2ccccc2)CCCC1 (tested in a mixture with another compound) | 85.3%
11 | CC(C)[C@@H](CN1CCC2(CC1)C(=O)NCN2c1ccccc1)NC(=O)c1cc2ccccc2[nH]1 | 1.51% (active)
12 | Cc1cccc(C(=O)NCCN2CCC3(CC2)C(=O)NCN3c2ccccc2)n1 | 123%
13 | CC(C)[C@@H](CN1CCC2(CC1)C(=O)NCN2c1ccccc1)NC(=O)c1ccc(F)cc1 | 41.3% (active)
14 | O=C(CN1CCC2(CC1)C(=O)NCN2c1ccccc1)c1ccccc1 | 102%
15 | O=C(c1c(F)cccc1F)N(CCN1CCC2(CC1)C(=O)NCN2c1cccc(F)c1)C(=O)c1c(F)cccc1F | 97.9%
16 | CN(CCN1CCC2(CC1)C(=O)NCN2c1ccccc1)C(=O)c1ccc2ccccc2c1 | 84.1%
17 | O=C(NCCN1CCC2(CC1)C(=O)NCN2c1ccccc1)c1ccnnc1 | 104%
18 | O=C(NCCN1CCC2(CC1)C(=O)NCN2c1ccccc1)C1C[C@H]1c1ccccc1 (stereo not given in full) | 138%

Row | Compound | remaining activity
19 | CC(C)[C@@H](CN1CCC2(CC1)C(=O)NCN2c1ccccc1)NC(=O)c1ccc(Cl)cc1 | 18% (active)
20 | O=C(NCCN1CCC2(CC1)C(=O)NCN2c1cccc(Cl)c1)c1cnc2ccccc2c1 | 55.4%
21 | Cc1ccccc1C(=O)NCCN1CCC2(CC1)C(=O)NCN2c1cccc(F)c1 | 97.2%
22 | O=C(NCCN1CCC2(CC1)C(=O)NCN2c1ccccc1)c1ncc[nH]1 | 62.9%
23 | O=C(NCCCCCCN1CCC2(CC1)C(=O)NCN2c1ccccc1)c1cnc2ccccc2c1 | 122%
24 | C[C@H](CN1CCC2(CC1)C(=O)NCN2c1ccccc1)NC(=O)c1ccc(F)cc1 | 34.8% (active)
25 | O=C(NCCN1CCC2(CC1)C(=O)NCN2c1ccc(F)cc1)c1cnc2ccccc2c1 | 60.5%
26 | CCC(=O)N[C@@H](C)CN1CCC2(CC1)C(=O)NCN2c1ccccc1 | 93.3%
27 | O=C(NCCN1CCC2(CC1)C(=O)NCN2c1ccccc1)c1cc(-c2ccccc2)no1 | 97.4%
28 | O=C(CCc1ccc(F)cc1)NCCN1CCC2(CC1)C(=O)NCN2c1ccccc1 | 69.5%
29 | C[C@@H](CN1CCC2(CC1)C(=O)NCN2c1ccccc1)NC(=O)[C@@H]1C[C@H]1c1ccccc1 | 70.5%
30 | O=C(NCCN1CCC2(CC1)C(=O)NCN2c1ccccc1)c1ccc2c(c1)C(=O)OC2=O | 103%
31 | CC(C)(C)C(=O)NCCN1CCC2(CC1)C(=O)NCN2c1cccc(F)c1 | 71.8%
32 | O=C(c1cnc2ccccc2c1)N1CC(N2CCC3(CC2)C(=O)NCN3c2ccccc2)C1 | 106%
33 | O=C(c1cnc2ccccc2c1)N1CCCC1CN1CCC(n2c(=O)[nH]c3ccccc32)CC1 (stereo not given) | 122%
34 | O=C(NCCN1CCC2(CC1)C(=O)NCN2c1cccc(Cl)c1)c1ccc2ccccc2c1 | 57.3%
35 | C[C@H](CN1CCC2(CC1)C(=O)NCN2c1ccccc1)NC(=O)c1cc2cc(F)ccc2[nH]1 | 2.46% (active)
